Screens (PubChem BioAssay)
KDM4E inh: blocks human JMJD2E demethylase activity. B2RXH2. JMJD2E catalytic domain, FDH-coupled NADH fluorescence (FDH is formaldehyde dehydrogenase). Potency, µM (doses to about 57.1 µM), most hits filed as inhibitors. 230,000 tested, 1.6% active. AID 2147; active means well fitted inhibition curve with a large enough effect, not every such curve was filed as active; inconclusive means small, poorly fitted or top-dose-only effect, or another doubt; inactive means no such curve, though single readings can be large or run the other way; further: nearly all actives have a fitted effect of over 50% in size
NPSR antag: antagonists of human neuropeptide S receptor cAMP signaling; CHO-NPSR cells, cAMP TR-FRET, antagonist mode; 220,000 tested, 1% active; Potency, µM (highest dose often 38.3 µM), hits mostly inhibitors; further: nearly all actives have a fitted effect of over 50% in size
ALDH1A1 inh: inhibitors of human aldehyde dehydrogenase 1A1 | P00352 | Purified ALDH1A1, NADH fluorescence, propionaldehyde substrate | Potency, µM (series often up to 75.3 µM), hits mostly inhibitors | 220,000 tested, 7.3% active; active means well fitted inhibition curve with a large enough effect, not every such curve was filed as active; inconclusive means small, poorly fitted or top-dose-only effect, or another doubt; inactive means no such curve, though single readings can be large or run the other way
Coupling enz: inhibits coupling enzyme system, counter-screen for aldolase hits; coupling enzyme system counterscreen, AmpLite Red fluorescence; activity change, negative = inhibition, % at 58.2 µM, hits read low; 290,000 tested, 0.67% active; AID 2472; in the data active means activity change below about -30%
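Compounds tested against the coupling enzymes alone at 57.5 uM final; readout was AmpLite Red fluorescence (525/598 nm) after 20 min at RT.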
RGS12 GoLoco inh: inhibitors of human Gai1-RGS12 GoLoco interaction (red fluorophore). P63096. Gai1:RGS12 GoLoco peptide FP, rhodamine, 10 min. Potency, µM (series often up to 61.6 µM), most hits filed as inhibitors. 230,000 tested, 0.44% active; active means well fitted inhibition curve with a large enough effect, not every such curve was filed as active; inactive means no such curve, though single readings can be large or run the other way; further: nearly all actives have a fitted effect of over 30% in size
Target sequence (P63096 whole entry, looked up): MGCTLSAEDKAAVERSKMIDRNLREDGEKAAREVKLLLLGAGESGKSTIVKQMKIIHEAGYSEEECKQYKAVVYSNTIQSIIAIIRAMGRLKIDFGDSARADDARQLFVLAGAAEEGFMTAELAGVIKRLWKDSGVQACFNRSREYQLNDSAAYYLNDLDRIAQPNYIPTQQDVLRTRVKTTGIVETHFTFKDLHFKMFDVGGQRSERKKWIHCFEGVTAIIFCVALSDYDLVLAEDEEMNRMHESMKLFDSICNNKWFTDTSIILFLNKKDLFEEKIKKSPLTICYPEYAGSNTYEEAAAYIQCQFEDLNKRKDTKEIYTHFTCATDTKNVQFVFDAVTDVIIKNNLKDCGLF
Sfp inh: inhibitors of Bacillus subtilis Sfp phosphopantetheinyl transferase. 310,000 tested, 3.5% active. Biochemical Sfp PPTase activity, qHTS. AID 1490. Potency, µM, most hits filed as inhibitors. Q9F4F7;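 further: the enzyme is Sfp with the accession as filed and its product quenches rhodamine fluorescence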
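Reaction rates are the 30-min fluorescence difference (ex 525, em 598 nm) in wells containing 15 nM Sfp, 5 uM rhodamine-CoA and 12.5 uM BHQ-2-YbbR at pH 7.6 with 10 mM MgCl2.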
Large screens that a line does not name were inactive. An excerpt weighted towards active compounds, which were near 8.5% of everything screened. Unless noted, the call rests on the fitted dose curve; in most records, active means well fitted curve in the direction sought with a large enough effect; inconclusive means small, poorly fitted or top-dose-only effect, or another doubt; inactive means no such curve, though single readings can be large; an effect the other way counts as inactive or inconclusive.

N#Cc1c(/N=C/c2cccnc2)sc2c1CCCC2	none (no result: ALDH1A1 inh)
Cc1cccc(-n2c(=O)[nH]c3c(C(N)=O)nc(-c4ccccc4Cl)nc32)c1	KDM4E inh 1.8µM, NPSR antag inconclusive
S=c1[nH]nc(-c2ccc3ncccc3c2)n1-c1ccc2c(c1)OCCO2	Sfp inh 79.4µM
COc1ccccc1Nc1nc(NCCO)c2ccccc2n1	none
O=C1C(=O)N(c2ccccc2)C(c2ccccc2[N+](=O)[O-])/C1=C(\O)c1ccccc1 (stereo not given)	ALDH1A1 inh inconclusive, Sfp inh 13µM
COc1cc(CNc2ccc(C(=O)O)cc2)cc(Br)c1OCC(=O)NC(C)(C)C	ALDH1A1 inh inconclusive
COc1cccc(N=CC2=C(O)CC(C)(C)CC2=O)c1	ALDH1A1 inh 8.9µM
CC(=O)Nc1cc(C(F)(F)F)ccc1N1CCOCC1	none
COc1ccc(N=C2SC(CC(=O)Nc3ccccc3)C(=O)N2Cc2ccccn2)cc1 (stereo not given)	ALDH1A1 inh 2.2µM
CCOC(=O)C1=C(C)NC(=S)N(C=O)C1c1ccccc1 (stereo not given)	ALDH1A1 inh 2µM
COc1cccc(C2=CC(c3ccc(OC)c(OC)c3)NC(=S)N2)c1 (stereo not given)	KDM4E inh inconclusive, ALDH1A1 inh 14.1µM
Cn1cnnc1SCC(=O)c1ccc2c(c1)CCCC2	ALDH1A1 inh 31.6µM
CCc1ccc2[nH]c(C(=O)Nc3ccc(F)cc3Br)cc2c1	Sfp inh 56.2µM (no result: KDM4E inh, NPSR antag, ALDH1A1 inh, RGS12 GoLoco inh)
CC(NC(=O)c1cc2ccccc2o1)C(=O)O (stereo not given)	ALDH1A1 inh 22µM
CC(=O)NC(c1cccs1)c1cc([N+](=O)[O-])c2cccnc2c1O (stereo not given)	KDM4E inh 8.9µM, Sfp inh 1µM
CCCCN1C=CC(=C2C(=O)c3ccccc3C2=O)C=C1	ALDH1A1 inh 2.82µM
O=P1(O)Oc2c(c(-c3ccccc3)cc3ccccc23)-c2c(-c3ccccc3)cc3ccccc3c2O1	none (no result: NPSR antag)
S=c1nc[nH]c2c1[nH]c1ccc(Cl)cc12	none (no result: ALDH1A1 inh)
Cc1cc(NC(=O)c2cc([N+](=O)[O-])cc([N+](=O)[O-])c2C)no1	Sfp inh 79.4µM
CCOc1ccccc1C(=O)OCC(=O)NCCNC(=O)COC(=O)c1ccccc1OCC	none (no result: KDM4E inh, NPSR antag, ALDH1A1 inh, Coupling enz, RGS12 GoLoco inh)
O=c1c(-c2cc(O)c(O)c(O)c2)coc2cc(O)c(O)c(O)c12	KDM4E inh 2.82µM, ALDH1A1 inh 25.1µM, Coupling enz -70.8 (no result: NPSR antag)
Cn1c(=S)c2[nH]c(SCCN3C(=O)c4ccccc4C3=O)nc2n(C)c1=O	none (no result: KDM4E inh, NPSR antag, Coupling enz, Sfp inh)
CCN(CC)S(=O)(=O)c1ccc(N2CCOCC2)c(NC(=O)c2ccc(C#N)cc2)c1	ALDH1A1 inh 20µM
CC1CC1c1ccc(/C=C(\C#N)C(=O)Nc2ccc(Cl)cc2Cl)o1 (stereo not given)	Sfp inh 56µM
Cc1cc(Cl)ccc1OCCCC(=O)N/N=C/c1cccc([N+](=O)[O-])c1	Coupling enz -35.6
[O-]/C(=C(\C(=S)Nc1cccc2ccccc12)[n+]1ccccc1)c1ccc(OC(F)F)cc1	KDM4E inh inconclusive, ALDH1A1 inh 18.9µM, Coupling enz -40.5, Sfp inh 44.7µM
CCN(CC)C(=O)Oc1nnc(SC(C)C)n1-c1ccc(Cl)cc1	none (no result: ALDH1A1 inh)
CN(C)c1cc(Nc2ccc(O)cc2)c([N+](=O)[O-])c2nonc12	none (no result: ALDH1A1 inh)
O=S(=O)(c1ccccc1)N1C2CCC1CC(O)(c1cccnc1)C2 (stereo not given)	ALDH1A1 inh 13µM
Cc1csc(NC(=O)CCC(=O)N(CC(=O)NC2CCCCC2)c2ccccc2)n1	none (no result: KDM4E inh, NPSR antag, ALDH1A1 inh, RGS12 GoLoco inh)
COC(=O)c1ccccc1CSc1nsc(/C=C/N(C)C)c1C#N	Sfp inh 16µM (no result: KDM4E inh, NPSR antag, ALDH1A1 inh, RGS12 GoLoco inh)
COC(=O)Cn1c(C(O)c2ccccc2)nc2ccccc21 (stereo not given)	none (no result: KDM4E inh, NPSR antag, ALDH1A1 inh, RGS12 GoLoco inh)
O=C1NC(c2cccc(Br)c2)=N/C1=C\c1ccco1	ALDH1A1 inh 11.2µM, Sfp inh inconclusive
CNc1nc(C#N)nc(Nc2ccccc2)n1	none (no result: KDM4E inh, NPSR antag, ALDH1A1 inh, RGS12 GoLoco inh, Sfp inh)
COc1ccc(C=O)cc1COc1c(F)c(F)cc(F)c1F	ALDH1A1 inh inconclusive
COc1ccc(-c2cc(C(=O)N3CCN(C(=O)c4ccccc4F)CC3)[nH]n2)cc1	none (no result: KDM4E inh, NPSR antag, ALDH1A1 inh, RGS12 GoLoco inh)
CC1(C)CC(=O)C(C=Nc2ccc3cn[nH]c3c2)=C(O)C1	ALDH1A1 inh 14µM
